Experimental data from PubChem BioAssay AID1159580 (chemical genetic matrix, 2015).
Values joined by “and” are separate entries in the source; they are usually repeats but may differ in a detail not shown here. Equal entries are not always repeated. In all, about 5,500 compounds went through this assay and about 2,000 (36%) were called active. About 18% were inconclusive and are not listed. Cut-off read from the data, not from the text of the source: active = normalized growth mostly below about 0.91 (no sharp cut-off); inconclusive = no clear call, values can overlap the other calls; inactive = mostly above about 0.92. The list shows a part of the results.

Assay: chemical genetic growth profiling, strain panel (AID 1159580);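 note: tested at 20 µM; growth read once vehicle control cultures reached saturation at 30 °C; 1 = growth at the plate median or of vehicle wells; lower values mean less growth of the strain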
Conditions: S. cerevisiae deletion strains, growth OD

For `O=C1OCCN1/N=C\c1ccc([N+](=O)[O-])o1`, the normalized growth (locus YAL013W, strain DEP1, stronger effect = lower value) was 0.986 (inactive), the normalized growth (locus YAL021C, strain ccr4, stronger effect = lower value) was 0.961 (inactive) and the normalized growth (locus YAL026C, strain drs2, stronger effect = lower value) was 0.889 (active). The normalized growth (locus YAL030W, strain snc1, stronger effect = lower value) was 0.999 (inactive), the normalized growth (locus YBL061C, strain skt5, stronger effect = lower value) was 1 (inactive) and the normalized growth (locus YBR009C, strain hhf1, stronger effect = lower value) was 0.97 (inactive). The normalized growth (locus YBR021W, strain FUR4, stronger effect = lower value) was 1.03 (inactive), the normalized growth (locus YBR023C, strain chs3, stronger effect = lower value) was 1 (inactive) and the normalized growth (locus YBR171W, strain sec66, stronger effect = lower value) was 0.987 (inactive). The normalized growth (locus YBR229C, strain ROT2, stronger effect = lower value) was 0.999 (inactive), the normalized growth (locus YBR231C, strain swc5, stronger effect = lower value) was 0.929 (inactive) and the normalized growth (locus YBR279W, strain paf1, stronger effect = lower value) was 0.986 (inactive). For the same compound, the normalized growth (locus YCL011C, strain gbp2, stronger effect = lower value) was 0.991 (inactive), the normalized growth (locus YCL016C, strain dcc1, stronger effect = lower value) was 0.935 (inactive) and the normalized growth (locus YCL029C, strain bik1, stronger effect = lower value) was 0.97 (inactive). The normalized growth (locus YCL061C, strain MRC1, stronger effect = lower value) was 0.987 (inactive), the normalized growth (locus YCL069W, strain vba3, stronger effect = lower value) was 0.993 (inactive) and the normalized growth (locus YCR088W, strain abp1, stronger effect = lower value) was 0.976 (inactive). The normalized growth (locus YDL005C, strain med2, stronger effect = lower value) was 0.998 (inactive), the normalized growth (locus YDL035C, strain GPR1, stronger effect = lower value) was 0.913 (inactive) and the normalized growth (locus YDL040C, strain nat1, stronger effect = lower value) was 1 (inactive). The normalized growth (locus YDL074C, strain BRE1, stronger effect = lower value) was 0.885 (inactive), the normalized growth (locus YDL101C, strain DUN1, stronger effect = lower value) was 0.95 (inactive) and the normalized growth (locus YDL185W, strain tfp1, stronger effect = lower value) was 0.993 (inactive). The normalized growth (locus YDL192W, strain arf1, stronger effect = lower value) was 0.99 (inactive), the normalized growth (locus YDR001C, strain nth1, stronger effect = lower value) was 1 (inactive) and the normalized growth (locus YDR069C, strain doa4, stronger effect = lower value) was 0.928 (inactive). The normalized growth (locus YDR101C, strain arx1, stronger effect = lower value) was 0.92 (inactive), the normalized growth (locus YDR137W, strain rgp1, stronger effect = lower value) was 0.901 (inactive) and the normalized growth (locus YDR150W, strain NUM1, stronger effect = lower value) was 1.01 (inactive). The normalized growth (locus YDR159W, strain sac3, stronger effect = lower value) was 1.01 (inactive), the normalized growth (locus YDR162C, strain NBP2, stronger effect = lower value) was 0.771 (active) and the normalized growth (locus YDR195W, strain ref2) was 1.14 (inactive). The normalized growth (locus YDR297W, strain sur2, stronger effect = lower value) was 0.992 (inactive), the normalized growth (locus YDR318W, strain mcm21, stronger effect = lower value) was 0.919 (inactive) and the normalized growth (locus YDR334W, strain swr1, stronger effect = lower value) was 1.01 (inactive). The normalized growth (locus YDR335W, strain msn5, stronger effect = lower value) was 0.975 (inactive), the normalized growth (locus YDR388W, stronger effect = lower value) was 0.982 (inactive) and the normalized growth (locus YDR392W, strain spt3, stronger effect = lower value) was 0.72 (active). For the same compound, the normalized growth (locus YDR502C, strain sam2, stronger effect = lower value) was 0.92 (active), the normalized growth (locus YEL003W, strain gim4, stronger effect = lower value) was 0.916 (inactive) and the normalized growth (locus YEL037C, strain rad23, stronger effect = lower value) was 0.986 (inactive). The normalized growth (locus YEL061C, strain CIN8 (second series), stronger effect = lower value) was 1 (inactive), the normalized growth (locus YEL061C, strain CIN8, stronger effect = lower value) was 0.999 (inactive) and the normalized growth (locus YER015W, strain faa2, stronger effect = lower value) was 0.986 (inactive). The normalized growth (locus YER016W, strain bim1, stronger effect = lower value) was 0.932 (inactive), the normalized growth (locus YER110C, stronger effect = lower value) was 0.979 (inactive) and the normalized growth (locus YER111C, strain swi4, stronger effect = lower value) was 1.01 (inactive). The normalized growth (locus YER155C, strain BEM2 (second series), stronger effect = lower value) was 0.788 (active), the normalized growth (locus YER155C, strain BEM2, stronger effect = lower value) was 0.996 (inactive) and the normalized growth (locus YER167W, strain BCK2, stronger effect = lower value) was 0.978 (inactive). The normalized growth (locus YFR010W, strain ubp6, stronger effect = lower value) was 0.919 (inactive), the normalized growth (locus YGL078C, strain dbp3, stronger effect = lower value) was 0.955 (inactive) and the normalized growth (locus YGL086W, strain mad1, stronger effect = lower value) was 0.923 (active). The normalized growth (locus YGL167C, strain pmr1, stronger effect = lower value) was 1 (inactive), the normalized growth (locus YGL173C, strain kem1, stronger effect = lower value) was 0.982 (inactive) and the normalized growth (locus YGL227W, strain vid30, stronger effect = lower value) was 1 (inactive). For the same compound, the normalized growth (locus YGL240W, strain doc1, stronger effect = lower value) was 0.935 (inactive), the normalized growth (locus YGL248W, strain PDE1, stronger effect = lower value) was 0.944 (inactive) and the normalized growth (locus YGL253W, strain hxk2, stronger effect = lower value) was 0.934 (inactive). The normalized growth (locus YGR135W, strain pre9, stronger effect = lower value) was 0.936 (inactive), the normalized growth (locus YGR252W, strain gcn5, stronger effect = lower value) was 0.808 (inactive) and the normalized growth (locus YHR013C, strain ard1, stronger effect = lower value) was 1.01 (inactive). For the same compound, the normalized growth (locus YHR027C, strain rpn1, stronger effect = lower value) was 0.967 (inactive), the normalized growth (locus YHR030C, strain SLT2, stronger effect = lower value) was 1 (inactive) and 0.876 (inactive) and the normalized growth (locus YHR079C, strain IRE1 (second series), stronger effect = lower value) was 0.937 (inactive). The normalized growth (locus YHR079C, strain IRE1, stronger effect = lower value) was 0.88 (inactive), the normalized growth (locus YHR094C, strain hxt1, stronger effect = lower value) was 0.999 (inactive) and the normalized growth (locus YHR129C, strain ARP1, stronger effect = lower value) was 0.992 (inactive). The normalized growth (locus YHR142W, strain chs7, stronger effect = lower value) was 0.967 (inactive), the normalized growth (locus YHR200W, strain rpn10, stronger effect = lower value) was 0.995 (inactive) and the normalized growth (locus YIL066C, strain RNR3, stronger effect = lower value) was 0.997 (inactive). The normalized growth (locus YIL073C, strain SPO22, stronger effect = lower value) was 0.761 (inactive), the normalized growth (locus YIL125W, strain kgd1, stronger effect = lower value) was 0.974 (inactive) and the normalized growth (locus YIR030C, strain dcg1, stronger effect = lower value) was 0.967 (inactive). The normalized growth (locus YJL092W, strain hpr5, stronger effect = lower value) was 0.937 (inactive), the normalized growth (locus YJL095W, strain BCK1 (second series), stronger effect = lower value) was 1.02 (inactive) and the normalized growth (locus YJL095W, strain BCK1, stronger effect = lower value) was 0.883 (inactive) and 0.85 (active). For the same compound, the normalized growth (locus YJL115W, strain asf1, stronger effect = lower value) was 0.982 (inactive), the normalized growth (locus YJL129C, strain trk1, stronger effect = lower value) was 1.09 (inactive) and the normalized growth (locus YJL134W, strain LCB3, stronger effect = lower value) was 0.998 (inactive). The normalized growth (locus YJL154C, strain vps35, stronger effect = lower value) was 0.993 (inactive), the normalized growth (locus YJL164C, strain tpk1, stronger effect = lower value) was 0.962 (inactive) and the normalized growth (locus YJL166W, strain qcr8, stronger effect = lower value) was 0.985 (inactive). For the same compound, the normalized growth (locus YJL168C, strain set2, stronger effect = lower value) was 0.999 (inactive), the normalized growth (locus YJL187C, strain SWE1 (second series), stronger effect = lower value) was 0.971 (inactive) and the normalized growth (locus YJL187C, strain SWE1, stronger effect = lower value) was 1 (inactive). The normalized growth (locus YJR043C, strain POL32, stronger effect = lower value) was 0.762 (active) and the normalized growth (locus YJR066W, strain TOR1, stronger effect = lower value) was 0.826 (inactive).
